Results published in PubChem BioAssay (NCI).
About 83,000 compounds went through this panel and 20% of them were active in at least one assay; those are over-represented in the sample as a whole.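 The endpoint reported here, percent growth, reads 100 for growth as untreated, 0 for no net growth and -100 for all cells dead.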 Activity calls are given as the source filed them. Rule for the calls: active = growth percent below 10; inactive = the rest.

tested on: RPMI-8226 leukemia; assay: NCI-60 one-dose screen, 48 h (100 = growth as untreated, 0 = no growth, -100 = all killed); details: 10 µM unless noted

SMILES | growth
OCC1C2C=CC(C2)C1CO (stereo unspecified) | 97% (inactive)
Fc1ccc(Cc2ccc(F)cc2)cc1 | 108% (inactive)
O=c1ccc2cc3ccccc3cc2[nH]1 | 87.4% (inactive)
COc1ccc(-c2nn(-c3ccccc3)cc2/C=C/C(=O)OCc2cn(-c3ccc(F)c(Cl)c3)nn2)cc1 | 75.2% (inactive)
COc1ccccc1N1CCN(CCn2c(=O)c3c(c4ccccc4n3C)n(C)c2=O)CC1 | 109% (inactive)
CCCCCCCCCCNC(=O)CCl | 82.3% (inactive)
N=S(=O)(NC(=O)c1ccc(Cl)cc1Cl)c1ccc(Br)s1 (stereo unspecified) | 86.5% (inactive)
CCOC(=O)/C=C/C(=O)[C@H](CC(C)C)NC(=O)[C@H](Cc1ccccc1)NC(=O)OCc1ccccc1 | -19.9% (active)
COC1/C=C\OC2(C)Oc3c(C)c(O)c4c(O)c(c(CN(C)CCO)c(O)c4c3C2=O)NC(=O)/C(C)=C\C=C/C(C)C(O)C(C)C(O)C(C)C(OC(C)=O)C1C (stereo unspecified) | 86.4% (inactive)
COc1nc2c(cc1S(=O)(=O)c1ccccc1)CCc1c-2cnn1Cc1ccccc1 | 32.8% (inactive)
O=S(=O)(NCCCNc1cc(-c2cn(-c3ccccc3)nc2-c2ccccc2)ccn1)c1ccc(C(F)(F)F)cc1 | 44.1% (inactive)
N#CC1=C(N)Oc2c(ccc3ccccc23)C1c1cccs1 (stereo unspecified) | -17.3% (active)
CCN(CC)CCCNc1cc(OC)cc2nc3cc(Cl)ccc3nc12 | -14.3% (active)
O=C(CN1CCN(c2cc3c(cc2F)c(=O)c(C(=O)O)cn3C2CC2)CC1)Nc1nc(-c2ccc(Cl)cc2)cs1 | 1.14% (active)
O=C1CC(c2nc3ccccc3[nH]2)CN1C1CCCCC1 (stereo unspecified) | 106% (inactive)
COc1cc(OC)c(/C=C/c2cc[n+](C)c3ccccc23)c(OC)c1 | -2.59% (active)
CCN(CC)c1ccc(CNc2cc(C)nc3ccc(OC)cc23)cc1 | -33.7% (active)
CCCCCN(CCCCC)CCC[C@@H](C)[C@H]1CC[C@H]2[C@@H]3[C@H](OCCCN)C[C@@H]4C[C@H](OCCCN)CC[C@]4(C)[C@H]3C[C@H](OCCCN)[C@]12C | -17.7% (active)
COc1cc(OC)c(/C=C/S(=O)(=O)Cc2ccc(OC)c(N)n2)c(OC)c1 | 33.1% (inactive)

SMILES | growth
CC(=O)C1=C(O)C=C2Oc3c(C(=O)/C=C/c4cc(C(F)(F)F)cc(C(F)(F)F)c4)c(O)c(C)c(O)c3[C@]2(C)C1=O | -18.8% (active)
Cc1cc(Nc2nc(N3CCOCC3)nc3ccccc23)n[nH]1 | 82.5% (inactive)
COc1cc(OC)c(/C=C/C(=O)c2c(OC)cc(OC)cc2OC)c(OC)c1 | -6.66% (active)
c1ccc(CSc2ncnc3nc[nH]c23)nc1 | 124% (inactive)
C=C(CN1CCN(c2cccc(C(F)(F)F)n2)CC1)c1ccc(C(=O)Nc2ccccc2N)cc1 | 4.35% (active)
CN1CCOCCOCCOc2ccccc2NC(=O)c2nc(cnc2N)-c2ccc(cc2)S1(=O)=O | 30.3% (inactive)
COc1cc(/C=N/N(C)C)ccc1O | 92.4% (inactive)
O=C(/C=C/c1ccc(B(O)O)cc1)/C=C/c1ccc(B(O)O)cc1 | -23.5% (active)
CCC(=O)OCc1cccc(OC)c1 | 84.8% (inactive)
COc1cnc2c(c1)C(=O)c1c-2n(CCCBr)c(=O)c2cc([N+](=O)[O-])ccc12 | -12.9% (active)
C/C(=C(/c1ccc(O)cc1)c1ccc(OCCN2CCCC2)cc1)c1ccccc1 | 11.9% (inactive)
CCCCCCCCCc1cc(CN2CCCCC2)c(O)c(CN2CCCCC2)c1 | 23.7% (inactive)
CCCCN(CC)CCCCCCCCCCN1CCCc2cc(OC)ccc21 | -18.4% (active)
COc1cc(NC(N)=NCC(C)(C)COc2ccc(C(F)(F)F)cc2)cnc1C#N | 46% (inactive)
COc1ccc2nc(NC(=O)c3cccnc3Nc3cc(OC)c(OC)c(OC)c3)sc2c1 | -1.38% (active)
CCN(CC)CCC(=O)c1ccc(OC)c2ccccc12 | 8.95% (active)
COc1ccc(/C=C2\N=C3Sc4cc(Cl)ccc4C(=O)N3C2=O)cc1 | 101% (inactive)
Nc1c(C(=O)Nc2ccccc2)sc2nc3c(cc12)CN(CCc1ccccc1)CC3 | 92.2% (inactive)
CC(C)Oc1nc2c(c(=O)n(C)c(=O)n2C)n1C | 105% (inactive)

tested on: OVCAR-8 ovarian; assay: as above; details: 10 µM unless noted

SMILES | growth
OCC1C2C=CC(C2)C1CO (stereo unspecified) | 98.6% (inactive)
Fc1ccc(Cc2ccc(F)cc2)cc1 | 108% (inactive)
O=c1ccc2cc3ccccc3cc2[nH]1 | 105% (inactive)
COc1ccc(-c2nn(-c3ccccc3)cc2/C=C/C(=O)OCc2cn(-c3ccc(F)c(Cl)c3)nn2)cc1 | 80.1% (inactive)
COc1ccccc1N1CCN(CCn2c(=O)c3c(c4ccccc4n3C)n(C)c2=O)CC1 | 85% (inactive)
CCCCCCCCCCNC(=O)CCl | 47.8% (inactive)
N=S(=O)(NC(=O)c1ccc(Cl)cc1Cl)c1ccc(Br)s1 (stereo unspecified) | 90.9% (inactive)
CCOC(=O)/C=C/C(=O)[C@H](CC(C)C)NC(=O)[C@H](Cc1ccccc1)NC(=O)OCc1ccccc1 | 72.8% (inactive)
COC1/C=C\OC2(C)Oc3c(C)c(O)c4c(O)c(c(CN(C)CCO)c(O)c4c3C2=O)NC(=O)/C(C)=C\C=C/C(C)C(O)C(C)C(O)C(C)C(OC(C)=O)C1C (stereo unspecified) | 90.7% (inactive)
COc1nc2c(cc1S(=O)(=O)c1ccccc1)CCc1c-2cnn1Cc1ccccc1 | 54% (inactive)
O=S(=O)(NCCCNc1cc(-c2cn(-c3ccccc3)nc2-c2ccccc2)ccn1)c1ccc(C(F)(F)F)cc1 | 54.6% (inactive)
N#CC1=C(N)Oc2c(ccc3ccccc23)C1c1cccs1 (stereo unspecified) | 17.2% (inactive)
CCN(CC)CCCNc1cc(OC)cc2nc3cc(Cl)ccc3nc12 | -8.47% (active)
O=C(CN1CCN(c2cc3c(cc2F)c(=O)c(C(=O)O)cn3C2CC2)CC1)Nc1nc(-c2ccc(Cl)cc2)cs1 | 13.2% (inactive)
O=C1CC(c2nc3ccccc3[nH]2)CN1C1CCCCC1 (stereo unspecified) | 95.2% (inactive)
COc1cc(OC)c(/C=C/c2cc[n+](C)c3ccccc23)c(OC)c1 | -8.8% (active)
CCN(CC)c1ccc(CNc2cc(C)nc3ccc(OC)cc23)cc1 | 81.4% (inactive)
CCCCCN(CCCCC)CCC[C@@H](C)[C@H]1CC[C@H]2[C@@H]3[C@H](OCCCN)C[C@@H]4C[C@H](OCCCN)CC[C@]4(C)[C@H]3C[C@H](OCCCN)[C@]12C | 55.3% (inactive)
COc1cc(OC)c(/C=C/S(=O)(=O)Cc2ccc(OC)c(N)n2)c(OC)c1 | 11% (inactive)

SMILES | growth
CC(=O)C1=C(O)C=C2Oc3c(C(=O)/C=C/c4cc(C(F)(F)F)cc(C(F)(F)F)c4)c(O)c(C)c(O)c3[C@]2(C)C1=O | -29.1% (active)
Cc1cc(Nc2nc(N3CCOCC3)nc3ccccc23)n[nH]1 | 104% (inactive)
COc1cc(OC)c(/C=C/C(=O)c2c(OC)cc(OC)cc2OC)c(OC)c1 | 17.6% (inactive)
c1ccc(CSc2ncnc3nc[nH]c23)nc1 | 120% (inactive)
C=C(CN1CCN(c2cccc(C(F)(F)F)n2)CC1)c1ccc(C(=O)Nc2ccccc2N)cc1 | 18.8% (inactive)
CN1CCOCCOCCOc2ccccc2NC(=O)c2nc(cnc2N)-c2ccc(cc2)S1(=O)=O | 64% (inactive)
COc1cc(/C=N/N(C)C)ccc1O | 96.1% (inactive)
O=C(/C=C/c1ccc(B(O)O)cc1)/C=C/c1ccc(B(O)O)cc1 | 72.2% (inactive)
CCC(=O)OCc1cccc(OC)c1 | 98.2% (inactive)
COc1cnc2c(c1)C(=O)c1c-2n(CCCBr)c(=O)c2cc([N+](=O)[O-])ccc12 | 2.09% (active)
C/C(=C(/c1ccc(O)cc1)c1ccc(OCCN2CCCC2)cc1)c1ccccc1 | 83% (inactive)
CCCCCCCCCc1cc(CN2CCCCC2)c(O)c(CN2CCCCC2)c1 | 76.6% (inactive)
CCCCN(CC)CCCCCCCCCCN1CCCc2cc(OC)ccc21 | 87.5% (inactive)
COc1cc(NC(N)=NCC(C)(C)COc2ccc(C(F)(F)F)cc2)cnc1C#N | 81.8% (inactive)
COc1ccc2nc(NC(=O)c3cccnc3Nc3cc(OC)c(OC)c(OC)c3)sc2c1 | -10.3% (active)
CCN(CC)CCC(=O)c1ccc(OC)c2ccccc12 | 89.6% (inactive)
COc1ccc(/C=C2\N=C3Sc4cc(Cl)ccc4C(=O)N3C2=O)cc1 | 94.6% (inactive)
Nc1c(C(=O)Nc2ccccc2)sc2nc3c(cc12)CN(CCc1ccccc1)CC3 | 99.7% (inactive)
CC(C)Oc1nc2c(c(=O)n(C)c(=O)n2C)n1C | 103% (inactive)
